From paper PMC5540273 (PLoS ONE, 2017)

Tests used:
Settings in all cases: concentration: 1 μM, replicates: in singlicate; n = 1
AMPK-alpha2 = tested on: T1, AMPK-alpha2
T1 construct: gene PRKAA2

ANKK1 = tested on: ANKK1
ARK5 = tested on: T2, ARK5
T2 construct: gene NUAK1

ASK1 = tested on: T3, ASK1
T3 construct: gene MAP3K5

ASK2 = tested on: T4, ASK2
T4 construct: gene MAP3K6

AURKA = tested on: AURKA
AURKB = tested on: AURKB
AURKC = tested on: AURKC
AXL = tested on: AXL
BIKE = tested on: T5, BIKE
T5 construct: gene BMP2K
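Note: KINOMEscan kinase panel screen.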

SMILES	%Inh (AMPK-alpha2)	%Inh (ANKK1)	%Inh (ARK5)	%Inh (ASK1)	%Inh (ASK2)	%Inh (AURKA)	%Inh (AURKB)	%Inh (AURKC)	%Inh (AXL)	%Inh (BIKE)
Cl.Nc1ncnc2occ(-c3ccc(NC(=O)Nc4cc(C(F)(F)F)ccc4F)cc3)c12 [SB-707548]	22%	77%	21%	32%	0%	53%	96.7%	53%	97.7%	10%
Cc1cn2c(=O)cc(N3CCOCC3)nc2n1Cc1cccc(Cl)c1Cl [GSK2334006]	0%	0%	14%	1%	3%	0%	26%	44%	0%	27%
[2H]C([2H])(c1cccc(C(F)(F)F)c1C)n1ccn2c(=O)nc(N3CCOCC3)cc12 [GSK2336394]	15%	0%	0%	1%	0%	0%	11%	13%	8%	23%
N#Cc1c(N2CCOCC2)sc(-c2ccn[nH]2)c1-c1ccc(Cl)cc1	0%	0%	0%	0%	0%	44%	4%	0%	0%	0%
CN1c2ccc(NCc3ccc(F)cc3)cc2-c2c(cnn2C)S1(=O)=O	0%	0%	0%	0%	0%	0%	14%	0%	0%	0%
O=C(c1ccc(-c2cc(-c3c[nH]nc3-c3ccccn3)ccn2)cc1)N1CCOCC1 [GW812171]	22%	14%	0%	0%	0%	13%	33%	0%	0%	0%
Cc1ccc(C(=O)NCC(N)=O)cc1-n1c(C)cc(OCc2ccc(F)cc2F)c(Br)c1=O	11%	0%	0%	12%	0%	0%	0%	8%	11%	7%
CSc1ccc(-c2cc3ncnc(SCC(=O)O)c3s2)cc1	5%	0%	0%	0%	0%	0%	78%	12%	5%	12%
CC(C)(C)n1cnc2c(N)ncnc21 [SKF-97359]	0%	0%	19%	0%	0%	0%	15%	0%	45%	0%
NS(=O)(=O)c1cccc(-c2ccc3ncc(N4CCOCC4)nc3c2)c1 [GSK1535721]	12%	15%	0%	0%	0%	19%	0%	0%	2%	0%
CN(C1=C(c2ccccc2)C(=O)NC1=O)c1ccccc1 [SB-334860]	23%	9%	42%	12%	0%	21%	10%	0%	0%	0%
NS(=O)(=O)c1cccc(-c2ccc3nccc(-c4cccc(S(N)(=O)=O)c4)c3c2)c1 [GW867253]	6%	0%	0%	0%	0%	19%	45%	0%	0%	0%
Cc1cccc(Cn2ccn3c(=O)cc(N4CCOCC4)nc23)c1 [GSK2297542]	12%	19%	12%	0%	6%	15%	0%	18%	5%	15%
Fc1ccc(-c2ncn(CCCN3CCOCC3)c2-c2cccnc2)cc1 [SB-211743]	12%	0%	12%	0%	0%	15%	31%	5%	0%	0%
O=c1cc(N2CCOCC2)nc2n(Cc3cccc(C(F)(F)F)c3)ccn12 [GSK2297543]	0%	5%	0%	0%	0%	13%	0%	4%	18%	18%
COCCNC(=O)c1ccc(-c2cc(C(=O)NC3CC3)cc(F)c2C)cc1 [GW868318]	0%	11%	0%	5%	26%	27%	33%	0%	0%	7%
COc1cc(Nc2nccc(N3CCC(NC(=O)c4cccc(NC(C)=O)c4)C3)n2)cc(OC)c1OC (stereo not drawn) [GSK1379754]	12%	34%	31%	0%	0%	97.6%	0%	88%	36%	86%

SMILES	%Inh (AMPK-alpha2)	%Inh (ANKK1)	%Inh (ARK5)	%Inh (ASK1)	%Inh (ASK2)	%Inh (AURKA)	%Inh (AURKB)	%Inh (AURKC)	%Inh (AXL)	%Inh (BIKE)
CNc1ncnc2[nH]ncc12 [SKF-18355]	0%	0%	0%	0%	0%	2%	34%	0%	0%	0%
Cc1cccc(-c2nc(-c3ccc(S(C)(=O)=O)cc3)sc2-c2ccncc2)c1	7%	0%	13%	0%	15%	24%	23%	0%	12%	0%
Cc1cccc(-c2nc(Nc3ccc4ncsc4c3)c3ccccc3n2)n1 [GW867588]	0%	0%	0%	15%	20%	22%	8%	0%	0%	0%
O=c1cc(N2CCOCC2)nc2n(Cc3cccc(F)c3)ccn12 [GSK2297430]	21%	0%	7%	0%	6%	0%	0%	32%	14%	26%
NCC(NC(=O)c1cc(-c2cn[nH]c2)c(-c2ccnc3[nH]ccc23)s1)c1ccccc1.O=C(O)C(F)(F)F.O=C(O)C(F)(F)F (stereo not drawn) [GSK1325775]	24%	0%	52%	11%	23%	95.6%	83%	82%	45%	99.7%
CN(C(=O)c1ccc(-c2cc(-c3c[nH]nc3-c3ccccn3)ccn2)cc1)C1CCOCC1 [GW810083]	0%	0%	15%	44%	0%	0%	0%	7%	48%	20%
COC(=O)Nc1nc2cc(Oc3ccc(NC(=O)Nc4cc(F)ccc4F)cc3)ccc2[nH]1.Cl [GW701424]	8%	12%	0%	13%	0%	0%	94.5%	50%	93.5%	3%
Cn1ccc2ncnc(Oc3ccc(NC(=O)Nc4ccncc4)c(Cl)c3)c21	5%	0%	14%	0%	0%	0%	3%	0%	0%	0%
CCc1ccnc(/C=C/c2n[nH]c3cc(Sc4ccccc4C(=O)NC)ccc23)c1	0%	0%	11%	0%	0%	77%	94.5%	97.3%	45%	34%
O=c1cc(N2CCOCC2)nc2n(Cc3cccc(Cl)c3Cl)c(C3CC3)nn12 [GSK2358994]	0%	0%	0%	0%	0%	0%	4%	0%	3%	0%
O=C1Cc2cc(Nc3nc(NCc4cccc(S(=O)(=O)C(F)(F)F)c4)ncc3C(F)(F)F)ccc2N1	0%	0%	22%	11%	0%	1%	13%	0%	2%	0%
CCn1cnc2c(N)ncnc21 [GW345098]	0%	0%	0%	15%	0%	4%	6%	4%	0%	5%
COc1ccc(Nc2ncc(C#N)c(Nc3ccccc3C(N)=O)n2)cc1N1CCN(C)CC1.Cl [GSK1558669]	99.8%	52%	100%	0%	22%	99.9%	99.9%	100%	98.9%	100%
O=C(NCCNc1ccnc(Nc2ccc(F)cc2)n1)c1cc2ccccc2s1 [GSK1379874]	0%	0%	0%	1%	0%	11%	0%	32%	10%	0%
CCc1nc(-c2cccc(C)c2)c(-c2ccnc(NCc3ccccc3)c2)s1	5%	0%	15%	0%	0%	0%	14%	0%	0%	0%
C[C@@H](Oc1cc(-n2cnc3ccc(NC(=O)NC(C)(C)C)cc32)sc1C(N)=O)c1ccccc1Cl [GSK346294]	12%	8%	11%	3%	0%	8%	22%	34%	0%	32%
